Experimental data as given in PubChem BioAssay (NCI).
About 83,000 compounds went through this panel and 20% of them were active in at least one assay; those are over-represented in the sample as a whole.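 For each line, cells grew in 96-well plates with the test compound present at a single concentration for 48 hours.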 Calls of active or inactive are those of the source. Rule for the calls: active = growth percent below 10; inactive = the rest.

Experiments:
Assay in all cases: NCI-60 one-dose screen, 48 h (100 = growth as untreated, 0 = no growth, -100 = all killed)
Settings in all cases: 10 µM unless noted
HCT-15 colon = test system: HCT-15 colon
HT29 colon = test system: HT29 colon
SNB-75 CNS = test system: SNB-75 CNS
SNB-19 CNS = test system: SNB-19 CNS
U251 CNS = test system: U251 CNS
PC-3 prostate = test system: PC-3 prostate
SK-MEL-5 melanoma = test system: SK-MEL-5 melanoma
UACC-62 melanoma = test system: UACC-62 melanoma
LOX IMVI melanoma = test system: LOX IMVI melanoma
SK-MEL-28 melanoma = test system: SK-MEL-28 melanoma
SK-MEL-2 melanoma = test system: SK-MEL-2 melanoma
EKVX NSCLC = test system: EKVX NSCLC
SN12C renal = test system: SN12C renal
UO-31 renal = test system: UO-31 renal
ACHN renal = test system: ACHN renal
CAKI-1 renal = test system: CAKI-1 renal
A498 renal = test system: A498 renal
CCRF-CEM leukemia = test system: CCRF-CEM leukemia
MOLT-4 leukemia = test system: MOLT-4 leukemia
TK-10 renal = test system: TK-10 renal

Measured: growth

COc1ccc2nc3ccccc3c(NCc3ccccc3)c2c1
active: HT29 colon 8.49% | LOX IMVI melanoma -31.1% | A498 renal -14.3% | MOLT-4 leukemia 8.01%
inactive: HCT-15 colon 13.1% | SNB-75 CNS 45.5% | SNB-19 CNS 24.2% | U251 CNS 22.9% | PC-3 prostate 28.6% | SK-MEL-5 melanoma 18.8% | UACC-62 melanoma 45.9% | SK-MEL-28 melanoma 49.7% | SK-MEL-2 melanoma 47.9% | EKVX NSCLC 26.9% | SN12C renal 22.4% | UO-31 renal 13.8% | ACHN renal 12.8% | CAKI-1 renal 25.8% | CCRF-CEM leukemia 33.4%

O=C(N/N=C/c1ccc(O)cc1O)c1ccc(Nc2ccnc(C(F)(F)F)c2)cc1
inactive: HCT-15 colon 39.7% | HT29 colon 58.6% | SNB-75 CNS 62.2% | SNB-19 CNS 32% | U251 CNS 24.6% | PC-3 prostate 50.2% | SK-MEL-5 melanoma 20.7% | UACC-62 melanoma 11.7% | LOX IMVI melanoma 12.9% | SK-MEL-28 melanoma 60.7% | SK-MEL-2 melanoma 73.3% | EKVX NSCLC 41.4% | SN12C renal 38.5% | UO-31 renal 46.1% | TK-10 renal 63.3% | ACHN renal 37.9% | A498 renal 74.7% | CCRF-CEM leukemia 29.1% | MOLT-4 leukemia 73.7%

C#CCn1cnc2c(Nc3cccc(NC(=O)CCl)c3)ncnc21
inactive: HCT-15 colon 23.4% | HT29 colon 26.9% | SNB-75 CNS 33.2% | SNB-19 CNS 58.7% | U251 CNS 19.1% | PC-3 prostate 28.6% | SK-MEL-5 melanoma 31.4% | UACC-62 melanoma 19.7% | LOX IMVI melanoma 24% | SK-MEL-28 melanoma 39.5% | SK-MEL-2 melanoma 46% | EKVX NSCLC 45.3% | SN12C renal 31.2% | UO-31 renal 46.7% | ACHN renal 23.4% | CAKI-1 renal 29.9% | A498 renal 78.7%
active: CCRF-CEM leukemia 4.81% | MOLT-4 leukemia 4.44%

COc1cc(Nc2c3ccc(Cl)cc3nc3ccc(OC)cc23)c2ncccc2c1
inactive: HCT-15 colon 23.8% | HT29 colon 38.1% | SNB-75 CNS 70.1% | SNB-19 CNS 66.6% | U251 CNS 31.5% | PC-3 prostate 38% | SK-MEL-5 melanoma 33% | UACC-62 melanoma 36.4% | LOX IMVI melanoma 29.3% | SK-MEL-28 melanoma 50% | SK-MEL-2 melanoma 78.6% | EKVX NSCLC 39.2% | SN12C renal 52.5% | UO-31 renal 26.9% | TK-10 renal 44.7% | ACHN renal 31.2% | A498 renal 62.4% | CCRF-CEM leukemia 26.9% | MOLT-4 leukemia 39.3%

CN1CCN(Cc2cc(NC(=O)c3cccc(C#Cc4cccc5[nH]nc(N)c45)c3)cc(C(F)(F)F)c2)CC1
active: HT29 colon -15.8% | SK-MEL-5 melanoma -5.74% | LOX IMVI melanoma -90.1% | UO-31 renal -17% | ACHN renal 4.75% | CCRF-CEM leukemia -8.44% | MOLT-4 leukemia -35.2%
inactive: HCT-15 colon 10.8% | SNB-75 CNS 22.9% | SNB-19 CNS 52.1% | U251 CNS 22.2% | PC-3 prostate 27.4% | UACC-62 melanoma 12.1% | SK-MEL-2 melanoma 17.8% | EKVX NSCLC 46% | SN12C renal 19.3% | TK-10 renal 61.4% | CAKI-1 renal 70.8% | A498 renal 42.6%

CCNC(=O)Oc1ccc(/C(=C(/C)Cc2ccc(OC)cc2)c2ccc(OCCN3CCCCCC3)cc2)cc1
active: HT29 colon 2.15% | LOX IMVI melanoma -22%
inactive: HCT-15 colon 18.7% | SNB-75 CNS 77.4% | SNB-19 CNS 82.7% | U251 CNS 45.1% | PC-3 prostate 63.8% | SK-MEL-5 melanoma 66.2% | UACC-62 melanoma 73.2% | SK-MEL-28 melanoma 75.3% | SK-MEL-2 melanoma 87% | EKVX NSCLC 71.3% | SN12C renal 69.2% | UO-31 renal 52.9% | TK-10 renal 84.2% | ACHN renal 94.2% | A498 renal 70.5% | CCRF-CEM leukemia 41.6% | MOLT-4 leukemia 35.2%

COc1ccc(OC)c(Nc2nnc(-c3ccc(Cl)cc3)o2)c1
inactive: HCT-15 colon 96% | HT29 colon 48.9% | SNB-75 CNS 59.4% | SNB-19 CNS 58.4% | PC-3 prostate 88.4% | SK-MEL-5 melanoma 104% | UACC-62 melanoma 97.5% | LOX IMVI melanoma 73.8% | SK-MEL-28 melanoma 102% | SK-MEL-2 melanoma 96.9% | EKVX NSCLC 82.5% | SN12C renal 90.1% | UO-31 renal 51.8% | TK-10 renal 36% | ACHN renal 30.8% | A498 renal 96% | CCRF-CEM leukemia 108% | MOLT-4 leukemia 88.5%
active: U251 CNS 2.55%

COc1cccc(/C=C/C(=O)c2cc3c(N)c(C(=O)Nc4ccccc4C)sc3nc2C)c1
inactive: SNB-75 CNS 12.8% | SNB-19 CNS 11.4% | PC-3 prostate 45.3% | SK-MEL-5 melanoma 52.4% | UACC-62 melanoma 33.6% | SK-MEL-28 melanoma 70.9% | SK-MEL-2 melanoma 27.3% | EKVX NSCLC 91.7% | SN12C renal 13.9% | UO-31 renal 38.5% | TK-10 renal 74.1% | ACHN renal 56.1% | A498 renal 75.7% | MOLT-4 leukemia 32.6%
active: HCT-15 colon 8.29% | HT29 colon -5.29% | U251 CNS 7.49% | LOX IMVI melanoma -65.9% | CCRF-CEM leukemia 9.22%

C=NNc1ccccc1
inactive: HCT-15 colon 87.4% | HT29 colon 108% | SNB-75 CNS 90.9% | SNB-19 CNS 93.8% | U251 CNS 88.1% | PC-3 prostate 63.8% | SK-MEL-5 melanoma 98.8% | UACC-62 melanoma 50.2% | LOX IMVI melanoma 62.8% | SK-MEL-28 melanoma 117% | SK-MEL-2 melanoma 123% | EKVX NSCLC 92.8% | SN12C renal 89.6% | UO-31 renal 71% | TK-10 renal 127% | ACHN renal 78% | A498 renal 77.1% | CCRF-CEM leukemia 71.5% | MOLT-4 leukemia 105%

CCCCCCCCNc1cc2c3c(c1)CCCN3CCC2
active: HT29 colon -9.19% | PC-3 prostate -0.993% | SK-MEL-5 melanoma -71.8% | LOX IMVI melanoma 2.21% | SK-MEL-2 melanoma -46.6% | SN12C renal 9.8%
inactive: HCT-15 colon 17.9% | SNB-75 CNS 35.9% | SNB-19 CNS 17.5% | U251 CNS 15.5% | UACC-62 melanoma 27.8% | SK-MEL-28 melanoma 48.9% | EKVX NSCLC 10% | UO-31 renal 61% | ACHN renal 30.9% | CAKI-1 renal 38.6% | A498 renal 80.2% | CCRF-CEM leukemia 42.8% | MOLT-4 leukemia 27.5%

CCN(CCO)CC(C)Nc1ccc([N+](=O)[O-])c2sc3ccccc3c(=O)c12 (centres undefined)
inactive: HCT-15 colon 27.2% | HT29 colon 11.3% | SNB-75 CNS 36.4% | SNB-19 CNS 43.2% | U251 CNS 26.7% | PC-3 prostate 28.3% | SK-MEL-5 melanoma 12.3% | UACC-62 melanoma 29.8% | LOX IMVI melanoma 16.2% | SK-MEL-28 melanoma 44.4% | SK-MEL-2 melanoma 36.6% | EKVX NSCLC 25.7% | SN12C renal 28.2% | ACHN renal 11.5% | A498 renal 50.6% | CCRF-CEM leukemia 35.6% | MOLT-4 leukemia 17.3%
active: UO-31 renal -15.6% | CAKI-1 renal -3.3%

COc1ncc2cc1NS(=O)(=O)c1cccc(c1)C(=O)NCC1=CC=C(S1)c1ncnc3c1SC2=C3C
active: HCT-15 colon -18.2% | HT29 colon 4.55% | SNB-75 CNS -12.9% | U251 CNS -10.2% | PC-3 prostate -24.8% | SK-MEL-5 melanoma -38.2% | UACC-62 melanoma -46.7% | LOX IMVI melanoma -32.1% | SK-MEL-28 melanoma -62.2% | SK-MEL-2 melanoma -33.2% | EKVX NSCLC -15.6% | SN12C renal 5.73% | UO-31 renal -12.9% | ACHN renal -13.7% | CAKI-1 renal -26.1% | A498 renal -67.2% | CCRF-CEM leukemia -0.78% | MOLT-4 leukemia -20.2%
inactive: SNB-19 CNS 11.5%

O=C(Cn1nnc2ccccc21)Nc1ccc(-c2nc3ccccc3s2)cc1
inactive: HCT-15 colon 91.5% | HT29 colon 101% | SNB-75 CNS 106% | SNB-19 CNS 103% | U251 CNS 89.6% | PC-3 prostate 83.3% | SK-MEL-5 melanoma 74.3% | UACC-62 melanoma 97.1% | LOX IMVI melanoma 84.2% | SK-MEL-28 melanoma 102% | SK-MEL-2 melanoma 101% | EKVX NSCLC 78.2% | SN12C renal 101% | UO-31 renal 86.5% | TK-10 renal 94.8% | ACHN renal 110% | A498 renal 85.1% | CCRF-CEM leukemia 69.7% | MOLT-4 leukemia 61.6%

COc1ccc(C(c2cc(OC)c(OC)c(OC)c2)N2CCN(Cc3ccccc3)CC2)cc1 (centres undefined)
inactive: HCT-15 colon 47.6% | HT29 colon 28.3% | SNB-75 CNS 92.4% | SNB-19 CNS 70% | U251 CNS 62.8% | PC-3 prostate 59.3% | SK-MEL-5 melanoma 52.6% | UACC-62 melanoma 49.4% | LOX IMVI melanoma 67% | SK-MEL-28 melanoma 78.3% | SK-MEL-2 melanoma 27.4% | EKVX NSCLC 82.7% | SN12C renal 88.4% | UO-31 renal 68.8% | ACHN renal 92.8% | CAKI-1 renal 66.7% | A498 renal 51.9% | CCRF-CEM leukemia 68.8% | MOLT-4 leukemia 53.5%

CCCCCn1sc(=O)n(Cc2ccc(CNC(=O)OCc3ccc4c(Cl)cc(Cl)c(O)c4n3)cc2)c1=O
inactive: HCT-15 colon 17.1% | HT29 colon 110% | SNB-75 CNS 82.1% | SNB-19 CNS 48.6% | U251 CNS 39.7% | PC-3 prostate 61.1% | SK-MEL-5 melanoma 48.7% | UACC-62 melanoma 40.4% | LOX IMVI melanoma 51.8% | SK-MEL-28 melanoma 56% | SK-MEL-2 melanoma 90.1% | EKVX NSCLC 86% | SN12C renal 51.4% | UO-31 renal 11.6% | ACHN renal 28.9% | CAKI-1 renal 55% | A498 renal 80.7% | CCRF-CEM leukemia 34.4% | MOLT-4 leukemia 31.8%

CCNC(=O)Oc1ccc(/C(=C(/C)Cc2ccc(OC)cc2)c2ccc(OCCN3CCCC3)cc2)cc1
active: HT29 colon 7.46%
inactive: HCT-15 colon 45.9% | SNB-75 CNS 73.8% | SNB-19 CNS 80.4% | U251 CNS 54.3% | PC-3 prostate 66.4% | SK-MEL-5 melanoma 57.7% | UACC-62 melanoma 69.1% | LOX IMVI melanoma 60.8% | SK-MEL-28 melanoma 66.1% | SK-MEL-2 melanoma 110% | EKVX NSCLC 76.2% | SN12C renal 75.6% | UO-31 renal 57.8% | ACHN renal 92.4% | CAKI-1 renal 82.3% | A498 renal 91.9% | CCRF-CEM leukemia 45.8% | MOLT-4 leukemia 31.6%
